Here are results for 26 compounds from PubChem BioAssay (NCI).

Test in all cases: NCI-60 one-dose screen, 48 h (100 = growth as untreated, 0 = no growth, -100 = all killed)
What all share (settings): 10 µM unless noted

Assay [1] deals with NCI-H23 lung.
Assay [2] concerns NCI-H226 lung.
Assay [3] concerns NCI-H322M lung.
Assay [4] relates to HOP-62 NSCLC.
Assay [5] has as its system NCI-H460 lung.
Assay [6] deals with HOP-92 NSCLC.
Assay [7] concerns NCI-H522 lung.
The test system of assay [8] is A549/ATCC NSCLC.
In assay [9] the test system is 786-0 renal.
The subject of assay [10] is COLO 205 colon.

Structures are written as SMILES. The panel holds about 83,000 compounds, 20% with a hit somewhere; the sample as a whole holds those more often.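 Step 1: grow cells in 96-well plates. Step 2: add test compound at a single concentration. Step 3: incubate 48 h. Step 4: record percent growth.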 A number with no mark means an inactive call. Calls of active or inactive are those of the source. The calls were made as follows: active = growth percent below 10; inactive = the rest.

In the case of `Cn1c(Nc2ccc(C(F)(F)F)cc2)nc2cc(Oc3ccnc(-c4ncc(C(F)(F)F)[nH]4)c3)ccc21`, the growth was 48.8% in assay [1]; 64.5% in assay [2]; 30.8% in assay [3]; 60% in assay [4]; 59.2% in assay [5]; 67% in [6]. Also, the growth was 40.5% in [7], 40.1% in assay [8], 89.4% in [9] and 22.9% in assay [10].

`Cc1cc(Nc2cc(N3CCN(C)CC3)nc(/C=C/c3ccccc3)n2)n[nH]1`: the growth in assay [1] was 22.3%; in [2] it was 17.7%; in [3], 29.5%; in assay [4], -19.7% (active); in assay [5], 5.31% (active); in [6], -60.5% (active). Moreover, the growth in assay [7] was -12.4% (active); in assay [8] it was -25% (active); in assay [9], -94.3% (active); in assay [10], -63.2% (active).

For the compound `CN1[C@@H]2CC[C@H]1/C(=C\c1ccccc1)C1=C2[C@@H](c2ccccc2)C(C#N)=C(N)O1`, the growth in assay [1] is 78.6%; in [2], 67.2%; in assay [3], 94.8%; in [4], 90.6%; in assay [5], 92.7%; in assay [6] it was 78.7%. In addition, the growth in [7] was 74%; in assay [8], 48.3%; in assay [9], 73.4%; in [10], 80.4%.

In the case of `CCN1CCN(Cc2ccc(-c3cc4c(N[C@H](C)c5ccccc5)ncnc4[nH]3)cc2)CC1`, the growth is 42.3% in [1]; 50.9% in assay [2]; -2.25% (active) in assay [3]; 28.5% in [4]; 21.9% in assay [5]; 21.4% in assay [6]. Besides, the growth in [7] is 6.19% (active); in [8] it was 17.5%; in assay [9], 50.3%; in assay [10], -21.4% (active).

`Cn1cc(-c2ncnc3ccc(-c4cnc(Cl)c(NS(C)(=O)=O)c4)cc23)c2ccccc21`: the growth in [1] was 29.7%; in [2], 16.4%; in [3] it was 0.878% (active); in [4], 16.2%; in assay [5] it was 8.88% (active); in assay [6], -8.63% (active). Further, the growth in assay [7] was 17%; in [8], 6.57% (active); in [9], 12%; in assay [10], 16.4%.

For `COc1ccc(Nc2ncccc2NC(=O)c2cn(Cc3cccc(Oc4ccccc4)c3)nn2)cc1`, the growth is 91.8% in assay [1]; 93.8% in assay [2]; 82.9% in [3]; 106% in assay [4]; 96.5% in assay [5]; 99.6% in [6]. For the same compound, the growth was 77.8% in assay [7], 80.2% in [8], 102% in assay [9] and 102% in [10].

Take `C=CC(=O)N1CCC[C@H](n2c(=O)n(-c3ccc(Oc4ccccc4)cc3)c3c(N)ncnc32)C1`: the growth in assay [1] was 92.7%; in assay [2], 79.1%; in assay [3], 19.3%; in [4], 82.8%; in assay [5], 96.2%; in assay [6] it was 85.7%. Further, the growth in assay [7] is 11.3%; in [8] it was 58.3%; in [9], 85.3%; in assay [10], 93.1%.

In the case of `Cn1nccc1Nc1nccc(-c2ccn([C@H](CO)c3ccc(Cl)c(F)c3)c(=O)c2)n1`, the growth in assay [1] is 68.5%; in assay [2], 110%; in assay [3] it was 61%; in assay [4] it was 78.8%; in assay [5] it was 99.5%; in assay [6], 103%. Also, the growth in assay [7] was 71.2%; in [8], 72.3%; in assay [9] it was 93%; in assay [10] it was 14.4%.

Take `CC(=O)NCC(=O)N1[C@@H]2CC[C@H]1c1ccc(Nc3ncc(C(F)(F)F)c(NC4CCC4)n3)cc12`: the growth is 27.9% [2.5 µM] in assay [1]; 42.8% [2.5 µM] in assay [2]; 14.2% [2.5 µM] in assay [3]; 23% [2.5 µM] in assay [4]; 16.3% [2.5 µM] in assay [5]; -1.13% [2.5 µM] (active) in [6]. For the same compound, the growth was 46.1% [2.5 µM] in assay [7], 34% [2.5 µM] in [8], 42.4% [2.5 µM] in assay [9] and -22.6% [2.5 µM] (active) in [10].

Consider `C=CC(=O)N1CCC(Oc2cc3c(Nc4ccc(Cl)c(Cl)c4F)ncnc3cc2OC)CC1`, for which the growth is 23.2% in assay [1]; 34.9% in assay [2]; 12.2% in assay [3]; 18.4% in assay [4]; 39.3% in assay [5]; -29.7% (active) in [6]. Further, the growth in assay [7] was -49.3% (active); in assay [8], 15.7%; in assay [9], 23.2%; in assay [10], 15%.

For the compound `CC(=O)O[C@]1(C)C[C@H](O)[C@]2(O)C=CO[C@H](O[C@@H]3O[C@H](CO)[C@@H](O)[C@H](O)[C@H]3O)[C@@H]21`, the growth in assay [1] was 99.3%; in assay [2] it was 96.7%; in assay [3], 101%; in assay [4], 95.2%; in assay [5], 110%; in [6], 129%. The growth in assay [7] is 95.4%; in [8] it was 105%; in assay [9] it was 93.2%; in assay [10], 108%.

Take `COc1cc(Nc2c(C#N)cnc3cc(OCCCN4CCN(C)CC4)c(OC)cc23)c(Cl)cc1Cl`: the growth is 61.5% in [1]; 78.4% in assay [2]; 13.3% in [3]; 61.3% in assay [4]; 38.6% in assay [5]; 98% in assay [6]. The growth in assay [7] is 14.5%; in assay [8], 36.1%; in [9], 67.7%; in assay [10], 6.9% (active).

In the case of `C[C@H]1Oc2cc(cnc2N)-c2c(nn(C)c2C#N)CN(C)C(=O)c2ccc(F)cc21`, the growth is 84% in assay [1]; 92.2% in assay [2]; 104% in assay [3]; 50% in assay [4]; 96.7% in [5]; 48.4% in assay [6]. The growth in [7] is 66.5%; in assay [8], 66.1%; in [9], 77.9%; in assay [10], 36.3%.

Turning to `Cc1c(Cn2c(C)nc3c(C(=O)O)cc(N4CCOCC4)cc32)cccc1C(F)(F)F`, the growth in assay [1] is 105%; in assay [2], 114%; in [3], 98.8%; in assay [4] it was 79%; in assay [5], 102%; in assay [6], 88.3%. Moreover, the growth in assay [7] was 62.9%; in assay [8] it was 89.7%; in [9] it was 95.8%; in assay [10] it was 108%.

As for `CC[C@H](CO)Nc1nc(NCc2ccccc2)c2ncn(C(C)C)c2n1`, the growth in assay [1] is 63.5%; in [2], 76%; in assay [3] it was 61.3%; in assay [4], 48.2%; in assay [5] it was 47.8%; in assay [6], 65.4%. Moreover, the growth in assay [7] was 48.8%; in [8], 56%; in assay [9], 57.6%; in assay [10], 47.1%.

With `CCOC(=O)Sc1ncnc2nc[nH]c12`, the growth in [1] was 64.8%; in assay [2], 37.4%; in assay [3] it was 40.4%; in assay [4] it was 17.2%; in assay [5], 71.8%; in [6], 12.2%. Also, the growth is -18.8% (active) in assay [7], 104% in [8], 18% in [9] and 103% in [10].

As for `Cn1ccnc1C(=O)/C=C/c1ccc(CC(=O)Nc2ccc(Br)cc2)cc1`, the growth was 24.5% in assay [1]; 43.2% in assay [2]; 6.4% (active) in [3]; -32.7% (active) in [4]; -11.2% (active) in assay [5]; 61.1% in [6]. Further, the growth is 2.89% (active) in assay [7], 3.64% (active) in assay [8], 7.96% (active) in assay [9] and 6.56% (active) in assay [10].

Take `O=C(COc1cccc(/C=C2\Cc3ccc(Cl)cc3C2=O)c1)Nc1nccs1`: the growth in [1] is 78.5%; in assay [2], 86.1%; in [3], 96.9%; in [4], 96.5%; in assay [5], 89.2%; in [6] it was 77.2%. The growth was 2.66% (active) in [7], 88.7% in assay [8], 98.5% in assay [9] and 113% in assay [10].

With `COc1cc(NC2CCC(=O)N2c2ccc(Cl)cc2Cl)cc(OC)c1OC` (stereo not given), the growth was 99.4% in assay [1]; 99.9% in assay [2]; 97.3% in assay [3]; 103% in assay [4]; 102% in assay [5]; 83.1% in [6]. Moreover, the growth was 99.9% in assay [7], 99.4% in assay [8], 103% in [9] and 97.7% in [10].

As for `CCN1CCN(c2nc(C)cc(N(CCCNc3ccnc4cc(Cl)ccc34)Cc3ccc4c(c3)OCO4)n2)CC1`, the growth was 46% in assay [1]; 61% in [2]; -11.1% (active) in assay [3]; -42.1% (active) in assay [4]; -6.13% (active) in assay [5]; -33.9% (active) in [6]. Further, the growth in assay [7] is -43.1% (active); in assay [8] it was 5.33% (active); in assay [9], -85.8% (active); in assay [10], -78.6% (active).

For the compound `O=C(Cn1ccnc1)Nc1ccc(-c2nc3ccccc3s2)cc1`, the growth in assay [1] was 57.4%; in [2], 66.6%; in [3], 98.3%; in [4], 83.8%; in assay [5], 79.8%; in assay [6] it was 75.8%. The growth was 74.7% in assay [7], 70.3% in assay [8], 78% in assay [9] and 80.8% in assay [10].

As to `COC(=O)[C@]12CC[C@@H](C)[C@H](C)[C@@H]1C1=CC[C@@H]3[C@@]4(C)C(C=O)=C[C@@](C)(COS(C)(=O)=O)C4=CC[C@@]3(C)[C@]1(C)CC2`, the growth is -45.8% (active) in assay [1]; -57% (active) in [2]; 12.2% in assay [3]; -14.5% (active) in assay [4]; -73.6% (active) in [5]; -87.7% (active) in assay [6]. Further, the growth in assay [7] is -75.2% (active); in assay [8], -14.6% (active); in [9], -66% (active); in assay [10], -39.9% (active).

With `CC#CC(=O)N1CCC[C@H]1c1nc(-c2ccc(C(=O)Nc3ccccn3)cc2)c2c(N)nccn12`, the growth in assay [1] is 96.4%; in [2] it was 80.2%; in assay [3] it was 76.6%; in assay [4], 68.9%; in [5], 90.4%; in assay [6] it was 76.9%. For the same compound, the growth is 37.1% in assay [7], 48.6% in [8], 92.3% in assay [9] and 81.6% in [10].

`CN(C[C@@H]1COCCO1)S(=O)(=O)Nc1ccc2ccc3ncc(-c4cnn(C)c4)cc3c(=O)c2c1`: the growth was 30.6% in assay [1]; 40.9% in [2]; 26.3% in assay [3]; 36.4% in assay [4]; 35% in assay [5]; 16.9% in assay [6]. Moreover, the growth was 11.2% in [7], 48.1% in assay [8], 41.3% in [9] and 49.3% in [10].

Consider `C#Cc1cccc(Nc2ncnc3cc(OCCOC)c(OCCOC)cc23)c1`, for which the growth in [1] is 74.9%; in assay [2], 75.4%; in [3] it was 0.463% (active); in assay [4], 63%; in assay [5], 55.8%; in [6] it was 72.8%. Besides, the growth in assay [7] was -6.57% (active); in assay [8], 41.5%; in assay [9] it was 57.5%; in assay [10] it was 60.8%.

As for `C=C1C(=O)O[C@H]2[C@H]1CC/C(CNC(=O)c1cc3cc(OC)ccc3[nH]1)=C\CC[C@@]1(C)O[C@@H]21`, the growth was -54.8% (active) in [1]; -40.5% (active) in [2]; 65.4% in assay [3]; 46.9% in [4]; 19.3% in assay [5]; -67.3% (active) in assay [6]. Besides, the growth was -67.5% (active) in assay [7], 18.5% in assay [8], -67.2% (active) in assay [9] and -73.6% (active) in [10].
